Screens as filed in PubChem.
NS1 inh – blocks influenza NS1 protein function; Potency, µM (highest dose often 46.1 µM), for the others: at the top dose activity, positive = more growth; 0.4% of 270,000 active; AID 2326; calls by dose curve; note: potency is the fitted concentration of half-maximal effect; actives are rising curves; nearly all actives have a fitted effect of over 50% in size
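A cell-based growth assay was used: compounds that relieve NS1-induced slow growth of budding yeast raise OD600. Assay medium was yeast nitrogen base with ammonium sulphate and -URA supplement, pH 6.0, with 2% galactose.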
Pf growth 48h – inhibits P. falciparum growth in the first generation, 48 h; 5.9% of 310,000 active; AID 504832; Potency, µM (doses to about 28.7 µM), without a hit: top-dose activity change, negative = inhibition, actives largely listed as inhibitors; P. falciparum luciferase growth in erythrocytes, 48 h; note: potency is the fitted concentration of half-maximal effect; % is set by controls: 0 for no effect and ±100 for the full control effect
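Here the parasites carry a stable luciferase gene and grow inside erythrocytes in Albumax-based RPMI medium with compound for one erythrocytic cycle. Activity is scored as loss of luminescent signal.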
CHX counter – affects cycloheximide protein synthesis inhibition readout, counter-screen; cell reporter, cycloheximide protein synthesis inhibition counterscreen; max response, %; 12% of 300,000 active; AID 2314; in the data active = max response mostly above about 13%, no sharp cut-off; inactive = mostly below about 14%; note: read at 38.3 µM for the half of the compounds with a filed dose; 0% is about no effect
Shiga toxin inh – blocks Shiga toxin action in Vero cells. AID 2315. inhibition, % at 38.7 µM. Vero cells, Shiga toxin protein synthesis inhibition reporter. 9.2% of 290,000 active; in the data active = inhibition mostly above about 28%, no sharp cut-off; inactive = mostly below about 43%; note: 0% is about no effect
Pf growth 96h – inhibits malaria parasite growth, 96 h; P. falciparum luciferase reporter growth, 96 h; Potency, µM (doses to about 28.7 µM), inactives show at the highest dose activity change, negative = inhibition, most hits filed as inhibitors; 6.9% of 320,000 active; AID 504834; note: potency is the fitted concentration of half-maximal effect; % is set by controls: 0 for no effect and ±100 for the full control effect
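Two-generation exposure (96 h) targets delayed-death phenotype. Reporter parasites carrying integrated firefly luciferase, in red cells at 2% hematocrit and 0.05% parasitemia final, kept at 37 C, 5% CO2; luminescence loss indicates inhibition.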
* marks the source's active call; other numbers are inactive results; ? = inconclusive; · = no result shown; [ ] = remark or other dose. Hits are enriched below; roughly 21% of the tested compounds scored in any of these assays. Unless noted, calls come from the whole dose curve; as a rule, active = well fitted inhibition curve with a large enough effect; inconclusive = small, poorly fitted or top-dose-only effect, or another doubt; inactive = no such curve, though single readings can be large or run the other way.

SMILES	NS1 inh	Pf growth 48h	CHX counter	Shiga toxin inh	Pf growth 96h
CN(C)S(=O)(=O)c1cc(NC(=O)CNCc2ccccc2)ccc1Cl	2%	-11%	41*	67*	?
COc1ccc(-n2c(Cc3cccn3C)nnc2SCC(=O)N2CCCC2)cc1	?	?	-3	-2	?
O=C1CNC(=S)N1c1nc(-c2ccccc2)cs1	0%	72%	23*	39*	68%
O=C(CN1CCCCCCC1)Nc1ccc(Cl)cc1Cl	·	-5%	10	-1	20%
O=C(CSc1cn(Cc2ccccc2)c2ccccc12)N1CCOCC1	-9%	62%	21*	96*	35%
CC(=O)Nc1ccc(NC(=O)C2CCN(c3ccc(C(F)(F)F)cn3)CC2)cc1	7%	-7%	6	-23	26%
O=C(Nc1ccccc1-c1ccccc1)NC1CC2CCCC(C1)N2CCc1ccccc1 (configuration not stated)	-9%	5.2µM*	0	-14	?
CCC1(CC)NC(=O)N(CC(=O)OC(C)C(=O)Nc2ccccc2OC)C1=O (configuration not stated)	·	-12%	·	·	31%
CCn1c2ccccc2c2cc(NC(=O)c3ccco3)ccc21	-54%	13µM*	18*	41	·
CCCC(=O)Nc1ccc(C(=O)NCCc2ccc(F)cc2)cc1	7%	15%	24*	19	?
Cc1ccc(-c2cn3nc(-c4ccccc4)c(-c4ccccc4)nc3n2)cc1	1%	?	16*	45	-18%
O=C(COC(=O)/C=C/c1ccccc1)Nc1cccnc1Cl	·	14%	·	·	10%
CCN(C(=O)COc1cc(OC)ccc1C(C)=O)C1CCS(=O)(=O)C1 (configuration not stated)	·	?	·	·	5%
CCN(CC)CCN1C(=O)c2ccccc2NC1c1ccc(N(C)C)cc1 (configuration not stated)	-58%	0.41µM*	30	66	·
CCn1c(COc2cccc(OC)c2)nnc1SCC(=O)Nc1cccc(OC)c1	-36%	-13%	4	-7	13%
COc1ccc(CC(=O)Nc2ccc(C)c(S(=O)(=O)N3CCCCCC3)c2)cc1	·	?	·	·	8%
Cn1c2ccccc2c(=O)c2cc(C#Cc3ccsc3)ccc21	24%	-13%	9.3*	17	?
CC(C)(C)c1ccc(/C=N/NC(=S)NC2CCCCC2)cc1	-1%	?	14	47*	?
COc1ccc(-c2cc(-c3ccc(C)cc3)nc(SCc3nnc(-c4ccccc4)o3)c2C#N)cc1OC	14%	?	-4	-2	-1%
CN(C)c1ccc(NC(=O)c2cn(-c3ccccc3)nc2-c2cccs2)cc1	8%	·	24	3	-19%
COc1cc(NC(=O)CN(C)CCOc2ccccc2)c(C)cc1[N+](=O)[O-]	-4%	12µM*	-1	-5	?
N#Cc1ccc(S(=O)(=O)N2CCN(S(=O)(=O)c3ccc4c(c3)OCCO4)CC2)cc1	·	·	-2	22	·
CCOc1ccccc1N1CCN(C(=O)c2ccc3c(c2)OCO3)CC1	-1%	-9%	-2	-29	52%
COc1cccc(NC(=S)NC2CC(C)(C)NC(C)(C)C2)c1	-4%	-13%	-4	-11	18%
CC(=O)OCc1c(C)cc(C)c(/C=C(/C#N)C(N)=O)c1C	-4%	10%	7	-5	-29%
SMILES	NS1 inh	Pf growth 48h	CHX counter	Shiga toxin inh	Pf growth 96h
CN(C)C(=O)Oc1ccc(-c2cn3cc(Cl)ccc3n2)cc1	-9%	170%	50*	55*	251%
O=S(=O)(c1ccccc1)c1nc(-c2ccco2)oc1NCCCN1CCOCC1	7%	-5%	-2	14	43%
Cc1ncc(CO)c2c1Oc1nc(-c3ccccc3F)nc(SCC(=O)N(C)c3ccccc3)c1C2	?	-15%	-3	-9	-16%
Cc1cc(C)c2nc(N(CCCN(C)C)C(=O)C3=COCCO3)sc2c1	·	12µM*	·	·	?
O=C(NC1CCN(C(=O)Nc2cccc(F)c2)CC1)C1CCCCC1	5%	-4%	1	19	12µM*
CC(C)(C)c1ccc(OCc2ccc(C(=O)NCc3cccnc3)o2)cc1	-12%	18%	45*	176*	4%
CCn1c(SCC(=O)N(Cc2ccccc2)C2CCS(=O)(=O)C2)nc2ccccc2c1=O (configuration not stated)	-7%	5.2µM*	-7	-16	·
COc1ccc(-c2cc(C(=O)Nc3c(C)n(C)n(-c4ccccc4)c3=O)no2)cc1OC	·	-9%	3	-8	12%
Cc1c(C(=O)Nc2ccc(Nc3ccccc3)cc2)cccc1[N+](=O)[O-]	-23%	-17%	6	3	?
COc1ccc(NC(=O)c2cc(-c3cc(C)cc(C)c3O)n[nH]2)cc1Cl	-40%	9.3µM*	-3	6	?
Cc1noc(N)c1C(=O)Nc1ccc(F)cc1	-7%	-9%	17	-11	2.1µM*
Cc1cc(NC2CCCCC2)nc(NCc2ccccc2)n1	-40%	1.9µM*	-5	-18	1.5µM*
COCCNC(=S)Nc1ccc2nsnc2c1	-3%	36%	16*	-19	21%
O=C(CCl)Nc1cccc(Oc2ccccc2)c1	·	?	7	-2	4.7µM*
Cc1ccc(C)c2[nH]c(=O)c(C(c3nnnn3Cc3ccco3)N3CCc4ccccc4C3)cc12 (configuration not stated)	?	12µM*	27*	78*	6.6µM*
CCC(Br)C(=O)Nc1ccc(OC)cc1 (configuration not stated)	·	-1%	15	0	-32%
c1ccc(Nc2nc(-c3ccncc3)nc3ccccc23)cc1	2%	0%	-3	-13	?
CCOc1ccc(OCCOCCNCCOC)cc1	5%	3%	-6	-5	?
COc1ccc(C(=O)/C(=C\c2sccc2C)c2nc3ccccc3o2)cc1	-11%	?	19*	49	3.3µM*
N#CCc1nn2c3c(cnc2c1C#N)C(=O)CCC3	13%	27%[5.75 µM]	13	25	?
O=C(CSc1nc(O)c(C2CCCCC2)c(=O)[nH]1)Nc1ccc(F)cc1	27%	28%	-7	31	36%
COc1ccccc1C1=NC(c2ccc(F)cc2)N=C1C (configuration not stated)	·	126%	28*	88*	226%
CCO[C@@H]1OC(C(=O)NCc2ccccc2)=C[C@H](C2CC2)[C@H]1CCCO	2%	?	-2	26	2%
Cc1cccc(-n2nnnc2SCC(=O)c2cc(C)n(CC3CCCO3)c2C)c1 (configuration not stated)	-12%	-24%	13	26	?
COc1ccccc1OCC(=O)N/N=C1\CCCCc2ccccc21	-3%	?	17*	19	?
CSc1nsc(SCC(=O)Nc2ccc(NC(C)=O)cc2)n1	-1%	91%	-4	38	-18%
